# Bioassay records deposited in PubChem by several laboratories.
# The list is not random: actives were taken first. Their share in the collection is about 32%.
# CYP2C19 inhib = human CYP2C19 inhibition; CYP2C19 Supersomes, luciferin-H EGE luminescence, 30 min; inhibition, % at 5 µM; P33261; 96,000 tested, 21% active;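 active means CYP2C19 inhibition above a set limit at 5 µM in the primary screen, cut at about 50% in these data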;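 further: plate controls were negative control wells for no effect and 2.5 mM tranylcypromine positive control for full effect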
# Target sequence (P33261 whole entry, looked up): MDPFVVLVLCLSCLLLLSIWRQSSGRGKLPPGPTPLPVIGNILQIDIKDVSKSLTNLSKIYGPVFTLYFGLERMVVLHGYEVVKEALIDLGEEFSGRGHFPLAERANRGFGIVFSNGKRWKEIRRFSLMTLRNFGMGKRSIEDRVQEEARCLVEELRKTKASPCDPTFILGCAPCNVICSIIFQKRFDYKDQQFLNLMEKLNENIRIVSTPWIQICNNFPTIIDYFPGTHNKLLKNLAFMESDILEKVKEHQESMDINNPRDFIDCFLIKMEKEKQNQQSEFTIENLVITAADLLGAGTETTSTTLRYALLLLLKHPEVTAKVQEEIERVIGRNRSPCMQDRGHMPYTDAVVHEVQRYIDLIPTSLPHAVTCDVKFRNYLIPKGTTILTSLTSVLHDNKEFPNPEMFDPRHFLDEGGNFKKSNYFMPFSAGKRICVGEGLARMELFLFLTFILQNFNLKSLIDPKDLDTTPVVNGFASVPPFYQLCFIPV
# PostGolgi yeast = growth inhibition of a yeast mutant, post-Golgi transport screen | post-Golgi transport phenotypic cell assay | inhibition, % at 10 µM | 98,000 tested, 0.9% active;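 further: yeast cells grown in 1536-well plates; yeast grown about 18 h at 30C before absorbance read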
# CYP2C9 inh = inhibitors of human CYP2C9; P11712; CYP2C9 Supersomes, luciferin-H conversion, luminescence; inhibition, % at 5 µM; 96,000 tested, 20% active; AID 777;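 active means blocking of liver enzyme CYP2C9 beyond about 50% at 5 µM, limit read from the data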
# PostGolgi ctrl = inhibits growth of the yeast control strain; efflux-deficient yeast background strain, growth absorbance A615, 16 h; AID 738; 98,000 tested, 5% active; inhibition, % at 10 µM
# CYP2C9 act = CYP2C9 (human) activation; P11712; recombinant CYP2C9, luciferin-H conversion, luminescence; hits give high values; factor 1 = untreated enzyme, 0 = blocked; activation factor at 5 µM; 96,000 tested, 1.4% active;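 active means activation factor of 2 or more for CYP2C9 at a 5 µM dose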;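 further: 0 = sulfaphenazole-blocked wells and 1 = vehicle-only wells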
# CYP2C19 act = cytochrome P450 2C19 (human) activation; P33261; recombinant CYP2C19, luciferin-H EGE luminescence; hits give high values; 0 = fully inhibited enzyme, 1 = untreated enzyme; activation factor at 5 µM; 96,000 tested, under 10 active; AID 1025;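 active means activation factor of at least 2 at 5 µM in the primary screen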;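 further: 0 = wells with 2.5 mM tranylcypromine and 1 = vehicle-only wells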
# Starred values were filed as active, the others as inactive; x = not tested or not shown. Unless noted, no stated cut-off is given here; in the data, active means inhibition above about 30%; inactive means the rest.
SMILES,CYP2C19 inhib,PostGolgi yeast,CYP2C9 inh,PostGolgi ctrl,CYP2C9 act,CYP2C19 act
Cc1cc(C)c2ccc(C(=O)O)nc2c1O,-13,-5,-12,4,1.1,1.1
CCOC(=O)c1c(NC(=O)Cn2nnc3ccccc32)sc2c1CCC(C)C2 (stereo unspecified),61*,11,88*,4,0.1,0.4
CCn1c(SCC(=O)NCc2ccccc2)nc2c(c1=O)SC(C)C2 (stereo unspecified),30,0,61*,28,0.4,0.7
COc1cccc(-c2nc(-c3ccc(NC(=O)c4cccs4)cc3)no2)c1,13,10,18,10,0.8,0.9
CCCn1nc(Oc2nc(NCC)nc(NC(C)C)n2)ccc1=O,20,-10,5,4,0.9,0.8
Fc1ccc(Cn2c(-c3cscn3)nc3ccccc32)c(Cl)c1,-8,3,-7,34*,1.1,1.1
CCN(c1cccc(C)c1)S(=O)(=O)c1cccc2nsnc12,89*,3,53*,8,0.5,0.1
N#Cc1ccc(Cl)cc1NC(=O)COC(=O)c1ccc(S(=O)(=O)N2CCCC2)cc1,-3,-11,0,7,1,1
CNC(=O)CN(c1cc(C)ccc1OC)S(=O)(=O)c1ccc(C)cc1,11,2,7,2,0.9,0.9
O=C(/C=C/c1ccc(Cl)c(Cl)c1)n1cccn1,6,-9,0,3,1,0.9
O=C(CSCc1cnn(-c2ccccc2)c1-n1cccc1)NCc1cccs1,53*,1,81*,8,0.2,0.5
CC1CCCC(C)N1C(=O)c1ccccc1Nc1ccc(SC(F)F)cc1 (stereo unspecified),22,7,25,8,0.7,0.8
Cc1cc(=O)oc2cc(OCC(=O)N3CCc4ccccc4C3)ccc12,45,-11,25,5,0.8,0.5
CCCC(=O)NC(=S)Nc1cccc(NC(=O)c2ccc(Cl)cc2Cl)c1,-19,-7,-17,7,1.2,1.2
CCOC(=O)Cc1nnc(NC(=O)COc2ccc(OC)cc2)s1,0,12,61*,10,0.4,1
CC(=O)C1=C(O)C(=O)N(c2ccc(S(N)(=O)=O)cc2)C1c1ccc([N+](=O)[O-])cc1 (stereo unspecified),18,-20,90*,4,0.1,0.8
CCCCNC(=O)CSc1nc2ccccc2c(=O)n1C1CCCC1,26,7,56*,23,0.4,0.7
COc1ccccc1C(=O)Nc1ccc(S(=O)(=O)N2CCOCC2)cc1,16,12,-418,10,5.2*,0.8
c1ccc(Cc2nnc3sc(-c4cccnc4)nn23)cc1,98*,-10,64*,8,0.4,0
O=S(=O)(Nc1cccnc1Cl)c1ccc2c(c1)OCCO2,22,-3,20,21,0.8,0.8
Cn1c(=O)[nH]c(=O)c2c1nc(Br)n2CC(O)COc1ccccc1 (stereo unspecified),-14,-3,7,-9,0.9,1.1
O=C(C1CCC1)N1CCc2cc(S(=O)(=O)NCc3ccccn3)ccc21,14,-4,58*,2,0.4,0.9
O=C(COc1ccc(Cl)cc1Cl)NC(=O)N1CCOCC1,52*,-6,-13,5,1.1,0.5
CCCCN(C)S(=O)(=O)c1cc(Br)cc2c1N(C(=O)C1CC1)CC2,86*,-1,18,23,0.8,0.1
COc1ccc(N2CCN(C(=O)CN(c3ccccc3)S(=O)(=O)c3ccc(OC)cc3)CC2)cc1,-19,-2,12,11,0.9,1.2
SMILES,CYP2C19 inhib,PostGolgi yeast,CYP2C9 inh,PostGolgi ctrl,CYP2C9 act,CYP2C19 act
CC1=N/C(=C\c2ccc([N+](=O)[O-])cc2)C(=O)N1c1ccc(Cl)cc1,0,-1,-18,12,1.2,1
COc1ccc(OCCCC(=O)NCC(C)C)cc1,42,-1,19,3,0.8,0.6
CCOCCCNC(=O)C(c1ccc(Cl)cc1)N1CCC2(CC1)OCCO2 (stereo unspecified),59*,-4,-9,1,1.1,0.4
COc1cccc(/C(O)=C2/C(=O)C(=O)N(CCN(C)C)C2c2ccc(Br)cc2)c1 (stereo unspecified),-2,-6,-5,4,1.1,1
CC(C)c1ccc(C2C3CSCC=C3C(C#N)=C(N)C2(C#N)C#N)cc1 (stereo unspecified),67*,74*,100*,-2,0,0.3
CCc1ccccc1NC(=O)c1cc(C2CC2)on1,35,-8,-141,20,2.4*,0.7
O=C(Cn1cnc2c(cnn2-c2ccc(Cl)cc2)c1=O)NCC1CCCO1 (stereo unspecified),0,-15,8,1,0.9,1
CCC(C)(C)NC(=O)CN(C(=O)c1snc(C(N)=O)c1N)c1ccc2c(c1)OCO2,38,-6,57*,12,0.4,0.6
COCCNC(=O)CNS(=O)(=O)c1ccc2nc(C)sc2c1,-5,-4,-5,2,1.1,1
Cc1ccc2c(c1)C1CN(C)CCC1N2CC(=O)N(C)c1ccccc1 (stereo unspecified),3,1,6,17,0.9,1
COCCCN1C(=O)C(=O)/C(=C(/O)c2ccc(OCC(C)C)cc2C)C1c1cccnc1 (stereo unspecified),0,-4,-3,17,1,1
CCOc1ccc(Nc2oc(-c3ccccc3Cl)nc2C#N)cc1,21,0,76*,-1,0.2,0.8
CC1Cc2nc(SCC(=O)NCCc3ccccc3)n(C)c(=O)c2S1 (stereo unspecified),x,7,x,-3,x,x
CCOC(=O)CSc1nc2ccccc2c(=O)n1C1CCCC1,16,1,36,28,0.6,0.8
CCCOc1ccc2[nH]cc(C(=O)O)c(=O)c2c1,14,3,-1,-8,1,0.9
Cn1c(Cl)c(/C=N/OC(=O)c2ccccc2Cl)c2ccccc21,-11,10,-29,11,1.3,1.1
O=C(NCc1ccco1)c1ccccc1-c1ccccc1,4,-2,-7,2,1.1,1
CC1(C)CCN(Cc2ccccc2)C1CC#N (stereo unspecified),60*,-2,-5,-10,1.1,0.4
O/N=C(\c1ccc(Cl)cc1)c1ncc(C(F)(F)F)cc1Cl,98*,1,86*,14,0.1,0
O=C1CC(c2ccc(F)cc2)Cc2nc(N3CCN(c4ccccc4)CC3)ncc21 (stereo unspecified),6,23,26,4,0.7,0.9
CCCC(=NCc1ccccc1)C1=C(O)C(C(=O)OC)C(C)(C)CC1=O (stereo unspecified),93*,21,64*,14,0.4,0.1
CCOc1ccccc1NC(=O)C1CCN(c2ccc(S(=O)(=O)N3CCCC3)cc2)CC1,44,-9,54*,7,0.5,0.6
CC(C)CNC(=O)COC(=O)c1ccc(Cl)c(S(N)(=O)=O)c1,0,-3,-8,5,1.1,1
NC(=O)CC(NC(=S)NCc1ccccc1)C(=O)O (stereo unspecified),2,-2,9,8,0.9,1
CC(N=c1ccccn1C(=O)Nc1ccc(Cl)cc1)c1ccco1 (stereo unspecified),40,-9,22,3,0.8,0.6
